Source: PubChem
An excerpt weighted towards active compounds, which were near 12% of everything screened.
BAZ2B inh = inhibitors of human BAZ2B bromodomain; Potency, µM (top dose mostly 114 µM), without a hit: at the top dose activity change, negative = inhibition, usual class: inhibitors; AID 504333; Q9UIF8; 360,000 tested, 4.4% active; AlphaScreen BAZ2B-H3K14Ac peptide displacement; also: % is scaled to controls: 0 for no effect and ±100 for the full control effect; nearly all actives have a fitted effect of over 60% in size
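AlphaScreen displacement of biotin-H3(5-23)K14Ac peptide (50 nM final) from BAZ2B (50 nM final) in PBS pH 7.4, 0.01% Tween-20; complex preformed 30 min RT, then compounds (top 110 uM) 30 min RT, beads 20 min dark.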
L3MBTL1 inh = blocks human L3MBTL1. Q9Y468. AlphaScreen L3MBTL1–H3K9me1 peptide binding. Potency, µM (doses to about 57.1 µM), for inactives: top-dose activity, negative = inhibition, hits mostly inhibitors. 230,000 tested, 0.66% active. AID 485360; also: % is scaled to controls: 0 for no effect and ±100 for the full control effect; nearly all actives have a fitted effect of over 60% in size
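Displacement of a biotinylated histone H3(1-15) peptide monomethylated at Lys9 (75 nM) from L3MBTL1 (50 nM) was measured by AlphaScreen after a 30 min room-temperature compound incubation; cefsulodin titration served as intraplate control.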
JMJD2A Tudor = blocks the human JMJD2A Tudor domain; O75164; AlphaScreen JMJD2A-Tudor / H3K4me3 peptide binding; Potency, µM (highest dose often 114 µM), inactives show at the top dose activity change, negative = inhibition, actives largely listed as inhibitors; 390,000 tested, 4.4% active; also: % is scaled to controls: 0 for no effect and ±100 for the full control effect; nearly all actives have a fitted effect of over 50% in size
HP1b chromo inh = inhibitors of HP1-beta chromodomain binding to methylated histone tails; P83916; 390,000 tested, 0.56% active; AlphaScreen HP1-beta / biotin-H3K9me3 peptide binding; Potency, µM (doses to about 114 µM), for inactives: at the highest dose activity change, negative = inhibition, most hits filed as inhibitors; also: nearly all actives have a fitted effect of over 70% in size
Target sequence (P83916 whole entry, looked up): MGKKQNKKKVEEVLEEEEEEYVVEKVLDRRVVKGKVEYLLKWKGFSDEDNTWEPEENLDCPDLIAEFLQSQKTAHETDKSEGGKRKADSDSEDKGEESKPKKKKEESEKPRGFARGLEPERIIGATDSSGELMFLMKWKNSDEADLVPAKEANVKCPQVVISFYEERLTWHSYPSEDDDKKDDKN
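AlphaScreen: HP1-beta (50 nM) preformed 30 min with biotin-H3(1-18)K9me3 peptide (50 nM) in PBS pH 7.4, 0.01% Tween-20. Compound added for 30 min at RT, then streptavidin donor/nickel chelate acceptor beads (10 ug/mL) for 30 min.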
G9a inh = blocks human histone lysine methyltransferase G9a; 350,000 tested, 8.8% active; G9a H3K9 monomethylation, AlphaScreen, 2 h; Potency, µM (series often up to 102 µM), without a hit: at the top dose activity, negative = inhibition, usual class: inhibitors; also: % is scaled to controls: 0 for no effect and ±100 for the full control effect; nearly all actives have a fitted effect of over 75% in size
Target sequence (Q96KQ7 913-1193 limits assumed): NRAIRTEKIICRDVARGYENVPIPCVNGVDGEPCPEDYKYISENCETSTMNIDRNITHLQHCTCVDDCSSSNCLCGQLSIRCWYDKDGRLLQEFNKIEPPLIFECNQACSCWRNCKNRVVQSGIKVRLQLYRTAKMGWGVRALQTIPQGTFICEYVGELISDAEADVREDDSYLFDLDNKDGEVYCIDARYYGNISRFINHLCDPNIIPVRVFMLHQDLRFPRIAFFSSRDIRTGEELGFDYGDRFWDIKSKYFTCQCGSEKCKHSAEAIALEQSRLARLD
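Step 1: enzyme (final 20 nM) with compound, 15 min RT. Step 2: substrate peptide 500 nM and SAM 20 uM, 2 h RT. Step 3: anti-H3K9me1 antibody and AlphaScreen beads, 10 min, then plate read.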
Sfp inh = inhibitors of Bacillus subtilis Sfp phosphopantetheinyl transferase. Q9F4F7. Biochemical Sfp PPTase activity, qHTS. Potency, µM, for inactives: largest response in the series, negative = inhibition, usual class: inhibitors. 310,000 tested, 3.5% active. AID 1490;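 also: the enzyme is Sfp with the accession as filed and its product quenches rhodamine fluorescence; 0% = enzyme reaction without inhibitor and -100% = no enzyme wells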
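Fluorescence-quenching assay with 15 nM Sfp, 5 uM rhodamine-CoA and 12.5 uM BHQ-2-labelled ybbR peptide in pH 7.6 Hepes/MgCl2 buffer. Enzyme was pre-incubated with compound for 15 min at room temperature. Rate was taken from the 30-min fluorescence change (525/598 nm).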
* hit, by the source's call; ? = inconclusive; · = not tested or not shown; [ ] = dose if it differs, or a comment. Calls follow the shape of the dose curve; as a rule, active = well fitted curve in the direction sought with a large enough effect; inconclusive = small, poorly fitted or top-dose-only effect, or another doubt; inactive = no such curve, though single readings can be large; an effect the other way counts as inactive or inconclusive. Potency is read from the fitted curve at half-maximal effect.

SMILES	BAZ2B inh	L3MBTL1 inh	JMJD2A Tudor	HP1b chromo inh	G9a inh	Sfp inh
O=C1NC(=S)NC(=O)C1=Cc1ccccc1C(=O)O	·	·	25µM*	-20%	·	·
COc1cc2c(C(=O)N(C)c3cc(Cl)ccc3OC)cn(CC(C)C)c(=O)c2cc1OC	-5%	·	-20%	21%	1%[59 µM]	·
Cc1ccc(OCC(=O)Nc2c(C(=O)c3ccc(Cl)cc3)oc3ccccc23)cc1C	3%	·	-1%	40%	-38%[59 µM]	·
COc1ccc(C)cc1NC(=O)C(OC(=O)CNC(=O)c1ccccc1)c1ccccc1 (stereo unspecified)	·	·	-14%	·	·	·
O=C(/C=C/c1ccco1)NCc1ccccn1	-10%	?	2%	31%	35µM*	-65%
COc1cc(CNc2ccc(N3CCN(C(C)=O)CC3)cc2)ccc1OCc1ccc(F)cc1	22µM*	?	?	?	4µM*	-24%
CCc1cccc(C)c1NS(=O)(=O)Cc1ccccc1	-3%	-4%	-7%	15%	79µM*	11%
O=C(CCC1N=C2c3ccccc3N=C(SCC(=O)Nc3ccccc3F)N2C1=O)NCc1ccccc1 (stereo unspecified)	0%	·	-16%	16%	-1%[59 µM]	·
O=C(O)c1ccc2c(c1)C(=O)N([C@H](Cc1ccc(Cl)cc1)C(=O)O)C2=O	-9%	-7%	-15%	·	6%[12.7 µM]	25%
COc1ccc(CNC(=O)C2=C(C)C(=O)OC23CCCCC3)cc1	-5%	·	-19%	9%	11µM*	·
Cc1ccc(SCC(=O)Nc2ccc(N3CCOCC3)cc2)cc1	-20%	-11%	-7%	13%	-27%	16%
Cc1noc(NS(=O)(=O)c2ccc(NC(=O)CSc3ncccn3)cc2)c1C	3%	6%	-30%	38%	?	28%
C#CCOCCOCCOCCNc1nc(N2CCN(C(=O)[C@H](CCCN=C(N)N)n3cc(C(N)[C@@H](C)CC)nn3)CC2)nc(N2CCN(C(=O)[C@H](CCCCN)n3cc([C@@H](N)CC(N)=O)nn3)CC2)n1 (stereo partly specified)	·	4%	89µM*	33%	·	·
C=CCC(C)(O)c1ccsc1 (stereo unspecified)	·	·	·	·	·	14%
Cc1cccn2c(=O)c(C=O)c(Nc3ccccc3)nc12	-17%	·	-14%	23%	45µM*	7%
Cc1cccc(C)c1-n1cccc1/C=C1\SC(=S)N(c2cccc(C(=O)O)c2)C1=O	50µM*	·	?	?	?	40µM*
CCOc1ccc(C(=O)Nc2ccc(S(=O)(=O)Nc3nc(C)cc(C)n3)cc2)cc1OC	-3%	·	-3%	69%	26%[59 µM]	·
COc1ccc(N2C(=O)CSC2c2ccccc2)cc1 (stereo unspecified)	2%	·	-6%	9%	12%	19%
COC(=O)CCC(=O)OC1(C)C(=O)C2=COC(c3ccc(OC)cc3)=CC2=C(Br)C1=O (stereo unspecified)	45µM*	·	32µM*	?	?	12%
CCOc1ccc(-c2cc(C(=O)NCc3ccc(OC)cc3)c3c(-c4ccc(F)cc4)[nH]nc3n2)cc1	1%	·	-8%	4%	-6%[59 µM]	·
CCSc1nc2ccccc2n1CCC(=O)O	6%	1%	-12%	13%	?	2%
CC1=NN(C(N)=S)C(=O)C1N=Nc1ccccc1C (stereo unspecified)	-11%	13%	-25%	-1%	1%[59 µM]	-3%
COc1ccc(C)cc1NC(=O)c1sc2nc(-c3ccc(F)cc3)cn2c1C	3%	·	-8%	22%[57 µM]	-5%[59 µM]	·
COC(=O)[C@H]1C[C@@H]1[C@H](NC(=O)[C@H]1C[C@@H]1[C@H](NC(=O)OCc1ccccc1)c1ccccc1)c1ccccc1	-2%	-1%	-12%	27%	45µM*	12%
O=C(O)c1cccnc1C(=O)N1CCc2c([nH]c3ccccc23)C1C(F)(F)F (stereo unspecified)	-38%	-4%	?	3%	56µM*	-17%
SMILES	BAZ2B inh	L3MBTL1 inh	JMJD2A Tudor	HP1b chromo inh	G9a inh	Sfp inh
CC1(C)CC(=O)C2=C(C1)O[C@@]1(CCCCN3C(=O)c4ccccc4C3=O)Cc3cc(C#N)ccc3C2O1	-2%[22.9 µM]	·	·	·	·	-3%
NC[C@@H]1O[C@H](c2ccccc2)Cc2c1ccc(O)c2O	·	·	·	·	7%[59 µM]	79µM*
CN(C)CCN(Cc1ccco1)C(=O)c1oc2ccccc2c1NC(=O)c1cccc(F)c1	5%[57.1 µM]	·	?	20%	-40%[59 µM]	·
CC(=O)c1cc2c(cc1NC(=O)CCn1cnnn1)OCO2	4%	·	-1%	42%	40µM*	32%
CCOC(=O)c1[nH]cnc1N=Nc1c(O)ccc2ccccc12	11µM*	-10%	79µM*	-31%	50µM*	14%
COc1nnc(-c2ccc(N3CCCCC3)c(NC(=O)c3ccccc3Cl)c2)c2ccccc12	-18%	·	-14%	21%	-30%[59 µM]	·
COc1ccc(CN(Cc2ccco2)C(=O)c2ccccc2F)cc1	-20%	·	-22%	30%	5%[59 µM]	·
CCOC(=O)NCc1ccc2c(c1)cc(C)n2C	-37%	-10%	-27%	-7%	16%[12.7 µM]	-7%
N=c1c(C(=O)NCc2ccco2)cc2c(=O)n3ccccc3nc2n1Cc1ccc(Cl)cc1	-27%	-9%	-18%	4%	?	50µM*
O=C(Nc1ccccc1NC(=O)NC1CCCCC1)NC1CCCCC1	12%	4%	-8%	16%	-1%[59 µM]	27%
CCOc1ccc(CNC(=O)C2CCN(c3nnc(-n4c(C)ccc4C)s3)CC2)cc1	-16%	·	-24%	9%	-18%[59 µM]	·
CCOC(=O)c1c(NC(=O)CSc2nnc(-c3ccco3)o2)sc(C(C)=O)c1C	-29%	·	-20%	35%	12%[59 µM]	-3%
O=C1C(=O)N(CCCN2CCOCC2)C(c2ccc(F)cc2)/C1=C(\O)c1ccc2c(c1)OCCO2 (stereo unspecified)	-19%	·	-8%	49%	45µM*	8%
CCN(CC)CCNC(=O)c1ccc(-c2nc(CS(=O)(=O)c3ccc(C)cc3)c(C)o2)cc1	-19%	·	-13%	4%	?	·
COC(=O)C1=C(C(=O)OC)[C@@H]2N(C)c3ccc(OC)cc3[C@@]23C[C@@H](C(=O)OC)N(C(=O)CC(C)C)C3=N1	·	·	50µM*	?	·	-14%
O=[N+]([O-])c1ccc(O)c(NC(=S)Nc2ccccc2)c1	-38%	·	?	?	4.5µM*	50µM*
Cn1ccc(NS(=O)(=O)c2cc(Br)ccc2Br)n1	4%	-1%	0%	31%	0%[12.7 µM]	·
COc1ccc(CNC(=O)[C@@H]2CCCN2C(=O)[C@@H]2Cc3ccccc3CN2C(=O)OC(C)(C)C)cc1	-2%	·	4%	38%	27%	12%
O=C(CSc1ccc(Cl)cc1)NCc1ccco1	-34%	26%	-15%	38%	·	89µM*
CC1(C)Cc2c(cnn2-c2ccc(F)cc2)C(NC(=O)C2=NNC(=O)CC2)C1 (stereo unspecified)	-2%	·	16µM*	13%	13%	18%
